According to PubChem BioAssay AID504332 (National Center for Advancing Translational Sciences (NCATS), 2011):
“And” between values parts separate entries of the source, which are not always exact repeats. Equal entries are not always repeated. About 31,000 (8.9%) of roughly 350,000 compounds were called active. A call without a number means that no potency is given here. Roughly 15% stayed inconclusive and do not appear here. Calls follow the shape of the dose curve; as a rule, active = well fitted inhibition curve with a large enough effect; inconclusive = small, poorly fitted or top-dose-only effect; inactive = no such curve, though single readings can be large or run the other way. Only a selection was taken, and actives are over-represented in it overall. More than one record can exist for a structure, and the calls need not agree.

target: Histone-lysine N-methyltransferase EHMT2 (Homo sapiens) (UniProt Q96KQ7); experiment: qHTS Assay for Inhibitors of Histone Lysine Methyltransferase G9a; details: G9a H3K9 monomethylation, AlphaScreen, 2 h; series mostly up to 59 µM; also: nearly all actives have a fitted effect of over 75% in size
Method in brief: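 G9a (20 nM) was preincubated 15 min with compound, then reacted 2 h at room temperature with 500 nM biotin-H3K9 peptide and 20 µM SAM. Monomethyl-H3K9 detected by AlphaScreen using anti-H3K9me1 antibody.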
Potency is read from the fitted curve at half-maximal effect.

Histone-lysine N-methyltransferase EHMT2 (Homo sapiens), sequence (Q96KQ7 913-1193 limits assumed): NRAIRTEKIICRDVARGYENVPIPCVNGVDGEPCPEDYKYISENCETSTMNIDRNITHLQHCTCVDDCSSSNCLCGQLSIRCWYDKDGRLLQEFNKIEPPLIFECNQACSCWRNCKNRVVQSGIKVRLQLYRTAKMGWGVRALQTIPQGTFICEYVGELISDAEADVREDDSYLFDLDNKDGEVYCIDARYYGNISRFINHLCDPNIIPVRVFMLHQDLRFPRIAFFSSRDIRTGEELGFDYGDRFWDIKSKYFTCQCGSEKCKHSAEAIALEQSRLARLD

| Structure (SMILES) | Potency | activity, negative = inhibition |
| --- | --- | --- |
| CCc1ccccc1N1C(=O)CN(S(=O)(=O)CC)CC1(C)C(=O)NC1CCCCC1 (stereo not drawn) | inactive |  |
| Cc1ccc(C)c(Cn2c(CCCNC(=O)C3CCCCC3)nc3ccccc32)c1 | inactive |  |
| C[C@H](C(=O)CC(=O)OC(C)(C)C)[C@H](O)c1ccc(C(F)(F)F)cc1 | 79.4 µM (active) |  |
| CNC(=S)Nc1ccc([N+](=O)[O-])cc1 | 56.2 µM (active) |  |
| CCCCn1c(N)c(N(CC(C)C)C(=O)c2cnc(C)cn2)c(=O)[nH]c1=O | inactive |  |
| CCc1ccccc1NC(=O)Cc1ccc(NC(=O)N2CCCCc3ccccc32)cc1 | inactive |  |
| O=C(Nc1nc2cc3c(cc2s1)OCCO3)c1cccc(S(=O)(=O)N2CCOCC2)c1 | inactive |  |
| COc1ccc(NC(=O)c2ccc3nc(CCc4ccccc4)oc3c2)c(OC)c1 | inactive |  |
| COC(=O)c1cc(NC(=O)CCc2c(C)nc3c4c(C)cc(C)nc4nn3c2C)cc(C(=O)OC)c1 | inactive |  |
| CCN(CC)S(=O)(=O)c1ccc(N2CCN(C)CC2)c(NC(=O)Nc2ccccc2F)c1 | 39.8 µM (active) |  |
| CCN(CC)CCNC(=O)CN1N=C(c2ccc(OC)cc2)CCC1=O | inactive |  |
| CN(C)c1ccc(/C=C2\NC(=S)N(Cc3ccccc3)C2=O)cc1 |  | -14.6% [at 102 µM] (inactive) |
| COc1ccc(S(=O)(=O)N2CCCC(C(=O)N3CCN(C)CC3)C2)cc1C (stereo not drawn) | inactive |  |
| COc1ccc(CCNC(=O)c2ccc3c(c2)nc(C)n3-c2ccc(Br)cc2)cc1OC | inactive |  |
| COc1ccc(-c2cc(C(F)(F)F)nc(SCC(=O)N(C)Cc3ccccc3)n2)cc1OC | inactive |  |
| Cc1ccc(Oc2c(C(F)(F)F)oc3c(CN4CCCCC4)c(O)ccc3c2=O)cc1 | inactive |  |
| CCOc1ccccc1N1CCN(C(=O)c2ccc3[nH]c(C)c(C)c3c2)CC1 | 79.4 µM (active) |  |
| CC1CCCC(NC(=O)c2cc(S(=O)(=O)N3CCCCC3)ccc2Cl)C1C (stereo not drawn) |  | 12.6% [at 12.7 µM] (inactive) |
| CCn1nc(C(=O)OCC(=O)N2c3ccccc3CC2C)c2ccccc2c1=O (stereo not drawn) | inactive |  |
| C/C=C(/C)C(=O)OC1Cc2c(ccc3ccc(=O)oc23)OC1(C)C (stereo not drawn) |  | 25.6% [at 12.7 µM] (inactive) |
| O=C(Cn1nnc(-c2ccc(CN3CCOCC3)cc2)n1)NC1CCCCC1 |  | 10.1% [at 12.7 µM] (inactive) |

| Structure (SMILES) | Potency | activity, negative = inhibition |
| --- | --- | --- |
| COc1ccc(NC(=O)c2ccc3nc(C(C)C)oc3c2)cc1OC | inactive |  |
| CCOC(=O)c1cc2c(=O)n3ccccc3nc2n(CC2CCCO2)c1=NC(=O)c1ccccc1Br (stereo not drawn) | inactive |  |
| COC(=O)c1ccccc1NC(=O)c1ccc2c(=O)n3c(nc2c1)CCCCC3 | inactive |  |
| CC(C)(C)OC(=O)N1CCC(c2c(C(=O)N3CCN(c4cccc(Cl)c4)CC3)cnn2-c2cccc(Cl)c2)CC1 | inactive |  |
| O=C(Nc1nnc(S(=O)(=O)N2CCCc3ccccc32)s1)c1cccc(F)c1 | inactive |  |
| CCCCOc1ccc(CN2C(=O)C(=O)c3cc(Br)cc(C)c32)cc1OC | 6.31 µM (active) |  |
| COc1ccc2[nH]cc(/C=C(/C#N)S(=O)(=O)c3ccccc3)c2c1 |  | -5.58% [at 102 µM] (inactive) |
| CCOc1cccc(NC(=O)c2ccc(F)c(S(=O)(=O)N(CC)c3cccc(C)c3)c2)c1 | inactive |  |
| CCn1cc(C(=O)N2CCN(c3cc(Cl)ccc3C)CC2)c(=O)c2cc(S(=O)(=O)N3CCCC3)ccc21 | inactive |  |
| CCCCC(CC)CNC(=O)CCCCn1c(=O)[nH]c2ccsc2c1=O (stereo not drawn) | inactive |  |
| CN(CC(=O)Nc1cccc(F)c1)C(=O)C1=COCCO1 | inactive |  |
| O=C(C1CCC1)N1CCN(S(=O)(=O)c2ccc([N+](=O)[O-])cc2)CC1 |  | -3.47% [at 12.7 µM] (inactive) |
| COc1ccc(Br)cc1/C=N/NC(=O)c1cccc(S(=O)(=O)N2CCOCC2)c1 | inactive |  |
| CC(OC(=O)CCCOc1ccccc1)C(=O)Nc1ccc(Cl)cn1 (stereo not drawn) | inactive |  |
| O=C(CSc1nc(Nc2ccccc2)nc(N2CCOCC2)n1)Nc1cc(Cl)ccc1O | 50.1 µM (active) |  |
| COc1ccc(N2C(=O)C3C(C2=O)C(C(=O)c2ccccc2)N2CCCC32)cc1 (stereo not drawn) | 10 µM (active) |  |
| Cc1ccc(C)c(OCCC(=O)OCC(=O)NC(=O)NCc2ccccc2)c1 | inactive |  |
| Cn1cnc([N+](=O)[O-])c1Sc1n[nH]c(N)n1 | inactive |  |
| COc1ccccc1NC(=O)C1=C(C)Nc2ncnn2C1c1ccc(C)o1 (stereo not drawn) |  | -42.2% [at 12.7 µM] (inactive) |
| COCCNCCOCCOc1cccc(OC)c1 | inactive |  |
| COCCNC(=S)N(CCc1c(C)[nH]c2ccc(C)cc12)Cc1cccnc1 | 70.8 µM (active) |  |

| Structure (SMILES) | Potency | activity, negative = inhibition |
| --- | --- | --- |
| COc1ccc(S(=O)(=O)NCCc2c[nH]c3ccccc23)cc1OC | inactive |  |
| Cc1ccc(/C=C/C(=O)Nc2ccc([N+](=O)[O-])c(NC(=O)/C=C/c3ccc(C)o3)c2)o1 | 22.4 µM (active) |  |
| COc1cc(NC(=O)c2nc3ccccc3nc2C)cc(OC)c1OC | inactive |  |
| C=CCC(NC(=O)Cc1ccccc1)C(=O)NCCC (stereo not drawn) |  | 5.83% [at 0.501 µM] (inactive) |
| O=C(O)c1ccccc1-c1ccccc1C(=O)NCCc1ccccc1 | inactive |  |
| COc1ccc(S(=O)(=O)Nc2ccc3cn[nH]c3c2)cc1[N+](=O)[O-] |  | -20.9% [at 12.7 µM] (inactive) |
| Oc1ccc(N=Cc2c(O)ccc3ccccc23)cc1 | 1 µM (active) |  |
| CCCOc1cccc(C(=O)Nc2cccc(NC(=O)c3ccc(C(C)(C)C)cc3)c2)c1 | inactive |  |
| CCC1OC(c2ccc([N+](=O)[O-])cc2)=Nc2ccccc21 (stereo not drawn) | 44.7 µM (active) |  |
| CCN(CC)S(=O)(=O)c1ccc(C(=O)N=c2sc3cccc(OC)c3n2C)cc1 | inactive |  |
| N#CCCN(C(=O)COC(=O)C1CCN(c2ccc(C(F)(F)F)cn2)CC1)c1ccc(F)cc1 | inactive |  |
| COc1ccccc1NC(=O)c1oc2ccccc2c1NC(=O)C(C)C | inactive |  |
| O=C(CSc1nc2c(c(=O)[nH]1)CN(Cc1ccc3c(c1)OCO3)CC2)Nc1cc(F)ccc1F | inactive |  |
| COc1cccc(CNC(=O)Cc2csc3nc(-c4ccccc4)cn23)c1 | inactive |  |
| Cc1cc(C)c(C)c(S(=O)(=O)N2CCN(C(=O)c3ccc4c(=O)n5c(nc4c3)CCC5)CC2)c1C |  | -30.4% [at 0.501 µM] (inactive) |
| O=C(NCCc1ccc(Cl)cc1)c1ccc2c(c1)N(Cc1ccc(F)cc1)C(=O)CS2 | inactive |  |
| COc1ccc(CC(=O)N/N=C/c2cc([N+](=O)[O-])cc(Br)c2O)cc1 |  | -16.6% [at 102 µM] (inactive) |
| Cc1ccc2nc(COc3ccc(NC(=O)COc4ccccc4F)cc3)cc(=O)n2c1 | inactive |  |
| Cc1ccc(NC(=O)c2cccc(N(C)C)c2)cc1NC(=O)c1ccc(O)cc1 | inactive and 14.1 µM (active) |  |
| CCC(C)C(=O)Nc1ccccc1N1CCN(c2ccc(F)cc2)CC1 (stereo not drawn) | inactive |  |
| CCN(CC(=O)Nc1ccc(NC(C)=O)cc1)C(=O)CSC(=S)N1CCCC1 |  | -6.65% [at 12.7 µM] (inactive) |
